{"source": "PubChem BioAssay (EPA / NIEHS)", "note": "“And” between values parts separate entries of the source, which are not always exact repeats. Equal entries are not always repeated. Some structures have more than one record in an assay (separate samples or runs), and their calls can disagree. The source made the active and inactive calls. Rule for the calls: active = hit-call score of the fitted dose curve at least 0.9, where 1 is the maximum; inactive = score below 0.9.", "data": [{"read-out": "Matrix Metallopeptidase 9 (MMP9), MMP9 (gene 4318)", "experiment": "BSK_BE3C_MMP9: BioMAP Diversity Plus: BE3C Assay for Matrix Metallopeptidase 9 (MMP9) Biomarker Activity (AID 2284283)", "settings": "primary human bronchial epithelial cells", "protocol": "BSK_BE3C is a cell-based, multiplexed-readout assay that uses bronchial epithelial cell, a human lung primary cell, with measurements taken at 24 hours after chemical dosing in a 96-well plate.BSK_BE3C_MMP9 is an assay component measured in the BSK_BE3C assay. It measures MMP-9 antibody related to regulation of gene expression using ELISA technology.Data from the assay component BSK_BE3C_MMP9 was analyzed at the endpoint, BSK_BE3C_MMP9, in the positive analysis fitting direction relative to DMSO as the negative control and baseline of activity. Using a type of binding reporter, gain or loss-of-signal activity can be used to understand protein changes. To generalize the intended target to other relatable targets, this assay endpoint is annotated to the 'protease' intended target family, where the subfamily is 'matrix metalloproteinase'.\nThe levels of cell surface (or secreted, indicated by the prefix \"s\") biomarker endpoints were measured by ELISA. Overt cytotoxicity to cells in confluent adherent cultures (all systems other than the BT system) was assessed by measuring total protein levels using sulforhodamine B (SRB) staining in parallel cultures at the time of biomarker measurements, indicated as SRB endpoints. For proliferation assays for adherent cell types, individual cell types are cultured at sub-confluence and relative cell numbers quantified by SRB staining at time points optimized for each system (48 h: 3C and CASM3C systems; 72 h: BT and HDF3CGF systems; 96 h: SAg system). SRB was performed by staining cells with 0.1% SRB after fixation with 10% TCA and reading wells at 560 nm.Viability and proliferation of PBMC (T cells) was quantified by Alamar Blue reduction for the SAg and BT systems. For PBMC viability (referred to as PBMC Cytotoxicity within the assay endpoint names), cells were plated (75,000/well in a 96-well plate) and then chemical samples added for 1 h before addition of activators, SEB and TSST-1 (20 ng/mL final concentration each). Cells were incubated for 90 h. Then, Alamar Blue (20 uL/well) (Invitrogen, Cat DAL1100) was added for 6 h, and the plates were read with a fluorescence microplate reader at 546/580 nm (excitation/emission). For PBMC proliferation, cells were plated and activated as above but incubated for only 16 h prior to addition of Alamar Blue. Plates were read after 6 h.", "values": [{"smiles": "c1ccc(Nc2cccc3ccccc23)cc1", "AC50": "20 µM (active) and 26.6 µM (active)"}, {"smiles": "CCCC(C)C(=O)OCC", "note": "(stereo not given)", "outcome": "inactive"}, {"smiles": "CC(C)C(=O)OCCc1ccccc1", "outcome": "inactive"}, {"smiles": "O=C(O)C(F)(F)C(F)(F)C(F)(F)C(F)(F)C(=O)O", "outcome": "inactive"}, {"smiles": "CCCCCCCCCCCC(=O)N(C)CC(=O)O", "outcome": "inactive"}, {"smiles": "Oc1ccccc1Cc1ccccc1O", "outcome": "inactive", "AC50": "20 µM (active)"}, {"smiles": "C[N+](C)(C)CCCNS(=O)(=O)C(F)(F)C(F)(F)C(F)(F)C(F)(F)C(F)(F)C(F)(F)C(F)(F)C(F)(F)F", "outcome": "inactive"}, {"smiles": "Nc1nc(N)nc(-c2ccccc2)n1", "outcome": "inactive"}, {"smiles": "CC(CCC(=O)O)(c1ccc(O)cc1)c1ccc(O)cc1", "outcome": "inactive"}]}]}
